Data: the antibiotic and cytotoxicity screens of Wong et al. (2023)
The whole screen tested about 39,000 compounds, of which about 3,300 (8.5%) were called active. The full list was thinned out, with actives kept by preference.

test system: HepG2; test: cytotoxicity call (relative viability < 0.9); conditions: 10 µM

Q: `O=C(C[C@@H]1C[C@@H]2c3cc(NS(=O)(=O)c4ccc(F)cc4)ccc3O[C@@H]2[C@H](CO)O1)NCC(F)(F)F` was tested. Which cytotoxicity call did it give?
A: inactive

Q: How did the cytotoxicity call turn out when `Cn1c(=O)[nH]c2nnc(-c3ccccn3)nc2c1=O` was run?
A: inactive

Q: For `C[C@@H]1CN([C@H](C)CO)C(=O)Cc2cc(NC(=O)Cc3ccccc3)ccc2O[C@H]1CN(C)Cc1ccc(C(F)(F)F)cc1`, which cytotoxicity call is on record?
A: inactive

Q: With `O=c1cc(-c2ccccc2)oc2ccc(O)cc12` as the molecule, how does the cytotoxicity call read?
A: inactive

Q: Which cytotoxicity call does the source give for `Cc1noc(C)c1S(=O)(=O)Nc1ccc2c(c1)CC(=O)N([C@@H](C)CO)C[C@@H](C)[C@@H](CN(C)Cc1ccc(Oc3ccccc3)cc1)O2` here?
A: active

Q: With `COc1ccc2c3c([nH]c2c1)[C@@H](CO)N(CC1CCCCC1)C[C@]13CCN(CC1)C(=O)NC1CCCC1` as the molecule, how does the cytotoxicity call read?
A: inactive

Q: How did the cytotoxicity call turn out when `CCOC(=O)[C@H]1C/C=C/C[C@H](C(=O)OCC)C(=O)O[C@H]2[C@@H](OC)O[C@H](CO)[C@@H](OC(=O)Nc3ccc4c(c3)OCO4)[C@@H]2OC1=O` was run?
A: active

Q: For `Cc1noc(C)c1S(=O)(=O)Nc1cccc2c1O[C@H](CN(C)C(=O)Nc1ccc3c(c1)OCO3)[C@H](C)CN([C@H](C)CO)C2=O`, which cytotoxicity call is on record?
A: inactive

Q: Which cytotoxicity call does the source give for `O=C(C1CC1)N1CCCN(C(=O)C2CC2)CC1` here?
A: inactive

Q: With `C[C@@H]1CN([C@@H](C)CO)C(=O)c2cccc(NC(=O)Nc3ccc4c(c3)OCO4)c2O[C@H]1CN(C)Cc1ccc(Oc2ccccc2)cc1` as the molecule, how does the cytotoxicity call read?
A: inactive

Q: For `Cc1ccc(S(=O)(=O)Nc2ccc3c(c2)CC(=O)N([C@@H](C)CO)C[C@H](C)[C@H](CN(C)S(=O)(=O)c2cccs2)O3)cc1`, which cytotoxicity call is on record?
A: inactive

Q: With `C[C@@H]1CCCCO[C@@H](CN(C)S(=O)(=O)c2ccc(Cl)cc2)[C@H](C)CN([C@@H](C)CO)C(=O)c2cc(NC(=O)c3ccncc3)ccc2O1` as the molecule, how does the cytotoxicity call read?
A: inactive

Q: How did the cytotoxicity call turn out when `CC(C)CC#Cc1ccc2c(c1)O[C@H](CN(C)C(=O)C1CCOCC1)[C@H](C)CN([C@@H](C)CO)S2(=O)=O` was run?
A: inactive

Q: How did the cytotoxicity call turn out when `C=CCOc1nc(NCC)nc(N(C)C)n1` was run?
A: inactive

Q: `O=C(Nc1ccc(C(F)(F)F)cc1)Nc1ccc2c(c1)[C@H]1C[C@H](CC(=O)N3CCc4ccccc4C3)O[C@@H](CO)[C@H]1O2` was tested. Which cytotoxicity call did it give?
A: inactive

Q: How did the cytotoxicity call turn out when `C[C@@H]1CCCCO[C@@H](CN(C)CC2CC2)[C@@H](C)CN([C@H](C)CO)C(=O)c2cc(NS(=O)(=O)c3cn(C)cn3)ccc2O1` was run?
A: inactive

Q: For `COc1ccc(CN(C)C[C@@H]2Oc3ccc(NC(=O)Nc4ccc(C(F)(F)F)cc4)cc3CC(=O)N([C@@H](C)CO)C[C@@H]2C)cc1`, which cytotoxicity call is on record?
A: inactive

Q: How did the cytotoxicity call turn out when `C=CC(=O)Nc1cccc(C)c1Nc1ncc2cc(-c3c(Cl)c(OC)cc(OC)c3Cl)ccc2n1` was run?
A: active

Q: Which cytotoxicity call does the source give for `C[C@@H]1CCCCO[C@H](CN(C)S(=O)(=O)c2ccccc2)[C@@H](C)CN([C@H](C)CO)C(=O)c2cc(NS(=O)(=O)c3cn(C)cn3)ccc2O1` here?
A: inactive

Q: How did the cytotoxicity call turn out when `COc1ccc(S(=O)(=O)N(C)C[C@@H]2OCCCC[C@@H](C)Oc3ccc(NS(=O)(=O)c4cn(C)cn4)cc3C(=O)N([C@H](C)CO)C[C@H]2C)cc1` was run?
A: inactive

Q: How did the cytotoxicity call turn out when `C[C@H](CO)N1C[C@H](C)[C@H](CN(C)C(=O)Nc2cccc3ccccc23)OCCCC[C@H](C)Oc2ccc(NS(=O)(=O)c3cccs3)cc2C1=O` was run?
A: inactive

Q: For `O=C(N[C@@H](c1ccc(-c2ccccc2)cc1)c1cnccn1)C1CCN(Cc2ccc(Cl)c(Cl)c2)CC1`, which cytotoxicity call is on record?
A: inactive

Q: `Cc1noc(C)c1NC(=O)Nc1ccc2c(c1)C(=O)N([C@H](C)CO)C[C@H](C)[C@H](CN(C)C(=O)Nc1ccc(C(F)(F)F)cc1)OCCCC[C@H](C)O2` was tested. Which cytotoxicity call did it give?
A: inactive

Q: `COc1ccc(CN(C)C[C@@H]2OCCCC[C@@H](C)Oc3ccc(NS(=O)(=O)c4c(C)noc4C)cc3C(=O)N([C@H](C)CO)C[C@H]2C)cc1` was tested. Which cytotoxicity call did it give?
A: inactive

Q: For `COc1ccc(NC(=O)Nc2ccc3c(c2)C(=O)N([C@H](C)CO)C[C@H](C)[C@H](CN(C)C(=O)NC2CCCCC2)OCCCC[C@H](C)O3)cc1`, which cytotoxicity call is on record?
A: inactive

Q: For `CCS(=O)(=O)N1C[C@]2(CN(Cc3cccc(c3)Cl)[C@H](CO)c3c2c2ccc(cc2n3C)OC)C1`, which cytotoxicity call is on record?
A: inactive

Q: For `COc1ccc(S(=O)(=O)Nc2cccc3c2O[C@H](CN(C)S(=O)(=O)c2ccccc2)[C@H](C)CN([C@@H](C)CO)C3=O)cc1`, which cytotoxicity call is on record?
A: inactive

Q: With `CC(=O)N1[C@@H]2c3ccc(-c4ccccc4)c(=O)n3C[C@H]1[C@H](CO)[C@H]2C(=O)NCCCN1CCOCC1` as the molecule, how does the cytotoxicity call read?
A: inactive

Q: `CO[C@H]1CN(C)C(=O)c2cc(NS(C)(=O)=O)ccc2OC[C@H](C)N(C(=O)C2CCCCC2)C[C@H]1C` was tested. Which cytotoxicity call did it give?
A: inactive

Q: With `C[C@H](CO)N1C[C@H](C)[C@H](CN(C)S(=O)(=O)c2ccc(Cl)cc2)Oc2ccc(NC(=O)CCN3CCOCC3)cc2C1=O` as the molecule, how does the cytotoxicity call read?
A: inactive

Q: For `COc1ccc([C@H]([C@@H](O)Cc2ccccc2)N(C[C@H](/C=C/c2ccccc2)NC(=O)C(Cl)(Cl)Cl)[C@@H](Cc2ccccc2)C(OC)OC)cc1`, which cytotoxicity call is on record?
A: inactive

Q: `O=C(O)CN1CCOC1=O` was tested. Which cytotoxicity call did it give?
A: inactive

Q: With `C[C@H](CO)N1C[C@H](C)[C@H](CN(C)Cc2ccccc2)Oc2ccc(NC(=O)Nc3ccc(C(F)(F)F)cc3)cc2CC1=O` as the molecule, how does the cytotoxicity call read?
A: active

Q: Which cytotoxicity call does the source give for `O=C(CN1CCOCC1)NCC[C@@H]1CC[C@H](NC(=O)Nc2ccccc2)[C@@H](CO)O1` here?
A: inactive

Q: Which cytotoxicity call does the source give for `C[C@@H]1CN([C@H](C)CO)C(=O)c2cccc(NC(=O)Nc3ccc4c(c3)OCO4)c2O[C@H]1CN(C)Cc1ccc(Cl)c(Cl)c1` here?
A: inactive

Q: Which cytotoxicity call does the source give for `COc1ccc(CN(C)C[C@H]2OCCCC[C@@H](C)Oc3ccc(NS(=O)(=O)c4ccc(OC)cc4)cc3C(=O)N([C@@H](C)CO)C[C@H]2C)cc1` here?
A: inactive

Q: For `COc1ccc(NC(=O)Nc2ccc3c(c2)C(=O)N([C@@H](C)CO)C[C@@H](C)[C@@H](CN(C)S(=O)(=O)c2ccccc2)OCCCC[C@@H](C)O3)cc1`, which cytotoxicity call is on record?
A: inactive

Q: Which cytotoxicity call does the source give for `NNc1ccc2[nH]c(=O)[nH]c2c1` here?
A: inactive

Q: With `C[C@H](O)C#Cc1ccc2c(c1)O[C@@H](CN(C)C(=O)c1ccccc1)[C@@H](C)CN([C@H](C)CO)S2(=O)=O` as the molecule, how does the cytotoxicity call read?
A: inactive

Q: How did the cytotoxicity call turn out when `C[C@H](CO)N1C[C@H](C)[C@@H](CN(C)Cc2ccc(-c3ccccc3)cc2)Oc2ccc(NS(=O)(=O)c3ccc(Cl)cc3)cc2C1=O` was run?
A: active

Q: With `C[C@@H]1CCCCO[C@H](CN(C)C(=O)Nc2ccc(C(F)(F)F)cc2)[C@H](C)CN([C@H](C)CO)C(=O)c2cc(NC(=O)Cc3ccccc3)ccc2O1` as the molecule, how does the cytotoxicity call read?
A: inactive

Q: Which cytotoxicity call does the source give for `C[C@@H]1CN([C@@H](C)CO)C(=O)Cc2cc(NS(=O)(=O)c3ccccc3)ccc2O[C@@H]1CN(C)Cc1ccc(Cl)c(Cl)c1` here?
A: active

Q: For `C[C@@H]1CCCCO[C@H](CN(C)S(=O)(=O)c2ccc(F)cc2)[C@H](C)CN([C@@H](C)CO)C(=O)c2cc(NS(=O)(=O)c3ccc(Cl)cc3)ccc2O1`, which cytotoxicity call is on record?
A: active

Q: How did the cytotoxicity call turn out when `C[C@@H]1CN([C@H](C)CO)C(=O)c2cc(NS(=O)(=O)c3cccs3)ccc2O[C@@H]1CN(C)Cc1ccc(Oc2ccccc2)cc1` was run?
A: active

Q: With `C[C@H]1CCCCO[C@@H](CN(C)CC2CCCCC2)[C@@H](C)CN([C@@H](C)CO)C(=O)c2cc(NC(=O)Cc3ccccc3)ccc2O1` as the molecule, how does the cytotoxicity call read?
A: active

Q: Which cytotoxicity call does the source give for `Cc1ccc(S(=O)(=O)Nc2cccc3c2O[C@@H](CN(C)Cc2ccc(Cl)c(Cl)c2)[C@@H](C)CN([C@@H](C)CO)C3=O)cc1` here?
A: inactive

Q: With `C[C@@H]1CCCCO[C@H](CN(C)C(=O)Nc2ccc(C(F)(F)F)cc2)[C@@H](C)CN([C@@H](C)CO)C(=O)c2cc(NC(=O)c3ccccc3)ccc2O1` as the molecule, how does the cytotoxicity call read?
A: inactive

Q: How did the cytotoxicity call turn out when `COc1ccc(S(=O)(=O)N(C)C[C@H]2Oc3c(NC(=O)Nc4cccc5ccccc45)cccc3C(=O)N([C@H](C)CO)C[C@H]2C)cc1` was run?
A: inactive

Q: With `O=C(C[C@H]1CC[C@H]2[C@@H](COC[C@@H](O)CN2S(=O)(=O)c2ccc(F)cc2)O1)N[C@H]1CCN(Cc2ccccc2)C1` as the molecule, how does the cytotoxicity call read?
A: inactive

Q: With `C[C@H](CO)N1C[C@H](C)[C@@H](CN(C)C(=O)c2cccc(F)c2)Oc2cc(C#CC3CC3)ccc2S1(=O)=O` as the molecule, how does the cytotoxicity call read?
A: inactive

Q: How did the cytotoxicity call turn out when `C[C@@H]1CCCCO[C@H](CN(C)C(=O)Nc2ccc3c(c2)OCO3)[C@H](C)CN([C@H](C)CO)C(=O)c2cc(NC(=O)NC3CCCCC3)ccc2O1` was run?
A: active

Q: For `Cc1ccc(S(=O)(=O)N(C)C[C@H]2Oc3c(NS(=O)(=O)c4cn(C)cn4)cccc3C(=O)N([C@H](C)CO)C[C@H]2C)cc1`, which cytotoxicity call is on record?
A: inactive

Q: For `C[C@H]1CN([C@@H](C)CO)C(=O)c2cc(NC(=O)Nc3ccc(C(F)(F)F)cc3)ccc2O[C@H]1CN(C)C(=O)Nc1cccc2ccccc12`, which cytotoxicity call is on record?
A: inactive

Q: For `COc1ccc([Si](C)(C)[C@H]2[C@H](CCO)O[C@@]3(C(=O)N(Cc4ccc(N5CCCCC5=O)cc4)c4ccccc43)[C@@H]2C)cc1`, which cytotoxicity call is on record?
A: inactive

Q: `O=C(O)CNC(=O)c1cc2ccccc2[nH]1` was tested. Which cytotoxicity call did it give?
A: inactive

Q: `Cc1ccc(S(=O)(=O)Nc2ccc3c(c2)C(=O)N([C@@H](C)CO)C[C@H](C)[C@@H](CN(C)C(=O)Nc2ccc(C(F)(F)F)cc2)OCCCC[C@H](C)O3)cc1` was tested. Which cytotoxicity call did it give?
A: active

Q: With `C[C@@H]1CN([C@@H](C)CO)C(=O)c2cc(C#CC3(O)CCCC3)cnc2O[C@@H]1CN(C)S(C)(=O)=O` as the molecule, how does the cytotoxicity call read?
A: inactive

Q: With `CCCC(=O)Nc1ccc2c(c1)C(=O)N(C)C[C@@H](OC)[C@H](C)CN(Cc1cc(-c3ccccc3)on1)[C@H](C)CO2` as the molecule, how does the cytotoxicity call read?
A: inactive

Q: How did the cytotoxicity call turn out when `O=[N+]([O-])c1ccc(O)c2ncccc12` was run?
A: active

Q: `C[C@@H]1CCCCO[C@@H](CN(C)S(=O)(=O)c2ccccc2)[C@@H](C)CN([C@@H](C)CO)C(=O)c2cc(NC(=O)Nc3ccc4c(c3)OCO4)ccc2O1` was tested. Which cytotoxicity call did it give?
A: inactive

Q: Which cytotoxicity call does the source give for `CO[C@H]1CN(C)C(=O)c2cc(NC(=O)C3CC3)ccc2OC[C@H](C)N(C(=O)CN2CCOCC2)C[C@H]1C` here?
A: inactive

Q: How did the cytotoxicity call turn out when `C[C@H](CO)N1C[C@H](C)[C@H](CN(C)C(=O)Nc2cccc3ccccc23)Oc2ncc(C#Cc3cccc(F)c3)cc2C1=O` was run?
A: inactive

Q: `Cc1cc(C(=O)Nc2cccc3c2O[C@@H](CN(C)C(=O)Nc2ccc4c(c2)OCO4)[C@H](C)CN([C@@H](C)CO)C3=O)n(C)n1` was tested. Which cytotoxicity call did it give?
A: inactive
